Screens (PubChem)
Most compounds without a hit are left out; they make up all but 18% or so of the library.
TDP1 cell CPT: growth inhibition of DT40 Tdp1-/-;hTDP1 cells with camptothecin (screen for TDP1 inhibitors); 12% of 420,000 active; chicken DT40 Tdp1-/-;hTDP1 cells + 20 nM CPT, ATP luminescence, 48 h; Potency, µM (highest dose often 46.2 µM), for inactives: at the top dose activity change, negative = growth inhibition, actives largely listed as inhibitors; note: potency is the fitted concentration of half-maximal effect; nearly all actives have a fitted effect of over 55% in size
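Cell growth measured by CellTiter-Glo luminescence after a minimum 48 h, 37 C compound exposure with 20 nM CPT in Tdp1-knockout DT40 cells stably expressing hTDP1, seeded 400/well; qHTS titration format.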
RORg inh: ROR gamma (mouse) transcription inhibition; P51450; Drosophila S2 Gal4-RORgamma UAS-luciferase reporter, 20 h; 5.4% of 310,000 active; Potency, µM (titrated, usually from 53.6 µM), without a hit: top-dose activity change, negative = inhibition, usual class: inhibitors; note: potency is the fitted concentration of half-maximal effect; nearly all actives have a fitted effect of over 60% in size
Target sequence (P51450 whole entry, looked up, the tested form may be a part): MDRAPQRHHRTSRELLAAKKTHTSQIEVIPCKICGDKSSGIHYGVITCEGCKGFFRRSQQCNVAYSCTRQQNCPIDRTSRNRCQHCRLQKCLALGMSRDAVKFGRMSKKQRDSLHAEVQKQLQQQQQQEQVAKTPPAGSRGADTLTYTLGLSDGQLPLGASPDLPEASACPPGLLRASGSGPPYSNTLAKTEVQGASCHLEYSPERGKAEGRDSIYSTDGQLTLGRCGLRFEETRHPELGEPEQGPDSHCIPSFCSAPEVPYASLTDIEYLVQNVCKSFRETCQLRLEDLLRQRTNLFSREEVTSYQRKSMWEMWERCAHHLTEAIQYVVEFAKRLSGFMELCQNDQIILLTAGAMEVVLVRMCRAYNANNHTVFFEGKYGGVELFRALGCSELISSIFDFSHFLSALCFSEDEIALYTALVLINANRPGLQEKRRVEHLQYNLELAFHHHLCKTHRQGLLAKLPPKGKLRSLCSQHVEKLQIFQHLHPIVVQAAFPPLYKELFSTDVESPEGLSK
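Drosophila Schneider cells stably carrying a metallothionein-driven Gal4 DBD–ROR gamma fusion and a UAS-Photinus luciferase reporter were exposed to compound for 1 hr, then induced with copper sulfate (700 uM final) for 20 hr at ambient temperature before luminescence reading.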
LDHA block: blocks human lactate dehydrogenase A; purified LDHA, NADH/diaphorase-resazurin fluorescence; active compounds read low; 0.15% of 480,000 active; P00338; activity change, % (values are at about 110 or 230 µM); in the data active = activity change below about -30%; inconclusive = mostly about -25% to -30%;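 note: plate controls were DMSO wells for no effect and wells without enzyme for full effect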
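Human LDH5 (2 nM) was incubated with 0.06 mM NADH and 0.2 mM pyruvate for 5 min at room temperature in Tris pH 7.4. Remaining NADH was coupled through diaphorase/resazurin, and resorufin fluorescence was read at 0 and 20 min.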
IL-1B inflam inh: inflammasome signaling inhibition, IL-1 beta readout; THP-1 LPS/ATP IL-1B secretion, AlphaLISA, 16 h; active compounds read low; activity change, % at 57.5 µM; 4.7% of 360,000 active; in the data active = activity change below about -50%; inconclusive = mostly about -30% to -49%
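THP-1 cells pretreated 1 hr with compounds (up to 57.5 uM final), then stimulated with LPS (250 ng/mL final) plus ATP (1.25 mM final); secreted IL-1B measured by AlphaLISA after 16 hr, decreased signal indicating inhibition.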
Gal4-VP16 FLuc: counter-screen for ROR gamma inhibitors: Gal4-VP16 reporter; AID 2546; 3.5% of 310,000 active; Drosophila S2 Gal4-VP16 UAS-luciferase, luminescence, 20 h; Potency, µM (top dose mostly 53.6 µM), inactives show at the highest dose activity, negative = inhibition, usual class: inhibitors;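 note: Gal4-VP16 expression switched on by copper sulfate through the metallothionein promoter; potency is the fitted concentration of half-maximal effect; nearly all actives have a fitted effect of over 50% in size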
TDP1 cell noCPT: qHTS for Inhibitors of human tyrosyl-DNA phosphodiesterase 1 (TDP1): qHTS in cells in absence of CPT; AID 686978, 2013; Potency, µM (top dose mostly 46.2 µM), for inactives: at the top dose activity change, negative = growth inhibition, most hits filed as inhibitors; DT40 Tdp1-/- hTDP1 cells, no CPT, ATP luminescence, 48 h; 15% of 420,000 active; note: potency is the fitted concentration of half-maximal effect; nearly all actives have a fitted effect of over 55% in size
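Stably hTDP1-transfected Tdp1-null chicken DT40 cells were treated with library compounds minus camptothecin and grown for at least 48 hr at 37 °C, after which cellular ATP was quantified by luminescence.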
An asterisk follows results filed as active; i = inactive; ? = inconclusive; . = no result given; [ ] = dose if it differs, or a comment. Unless noted, calls come from the whole dose curve; as a rule, active = well fitted curve in the direction sought with a large enough effect; inconclusive = small, poorly fitted or top-dose-only effect, or another doubt; inactive = no such curve, though single readings can be large; an effect the other way counts as inactive or inconclusive. Unless noted, % is set by controls: 0 for no effect and ±100 for the full control effect.

SMILES	TDP1 cell CPT	RORg inh	LDHA block	IL-1B inflam inh	Gal4-VP16 FLuc	TDP1 cell noCPT
O=C(CSc1nnc(-c2ccncc2)n1Cc1ccco1)N1c2ccccc2Sc2ccc(Cl)cc21	14.6µM*	?	-2.3	-73.9*	-16.4%	-21.4%
CCC(C)NC(=O)CSc1nc(-c2ccccc2)[nH]c1S(=O)(=O)c1ccc(C)cc1 (stereo unspecified)	.	.	7.4	.	.	.
CCN(C[C@H]1N[C@@](C)(C(=O)OC)[C@H]2C(=O)N(Cc3ccccc3)C(=O)[C@@H]12)C(=O)COC	-2.6%	.	-3.2	12.8	.	13.3%
Cn1c(=O)n(C)c2cc([N+](=O)[O-])c(N3CCN(C(=O)c4ccc(F)cc4)CC3)cc21	18.4µM*	19.7%	-7.8	29.8	-3.1%	?
Cc1c(C)n2c3c(=O)[nH]c(=O)n(C)c3nc2n1CCCN1CCN(C)CC1	.	.	5.3	.	.	.
CNC(=O)CSc1nc(C)nc2sc3c(c12)CCCC3	.	.	0.6	.	.	.
Cc1cnc2c(S(=O)(=O)NC(C3CC3)C3CC3)cccc2c1	.	.	0.7	.	.	.
COc1cc(CC(=O)OCC(=O)c2ccc3c(c2)OCCO3)cc(OC)c1OC	1.3µM*	6.8%	-1.7	59.8	-2.1%	1.3µM*
CC(C)C[C@H]1CN=C(Nc2ccccc2)N1CCCC1CCCC1	14.6µM*	-38.0%	-5.2	-63.3*	1.3%	5.17µM*
O=C(NC1CCCCCCC1)c1ccc2ncsc2c1	.	.	4.2	.	.	.
CCC(=O)n1nc(-c2ccc(Cl)cc2)nc1NCc1ccccc1	14.6µM*	?	-10.4	-16.8	11.5%	16.4µM*
CCOc1ccc(CCNc2ncnc3onc(-c4ccc(Cl)cc4)c23)cc1	9.2µM*	.	-5.7	.	.	8.2µM*
CN(C)c1ccc(N/C=C/C(=O)c2ccc(F)cc2)cc1	?	10µM*	29.4	-29.2	?	?
O=C(O)CC1C(=O)NCCN1CC1CCCCC1 (stereo unspecified)	.	.	1.5	.	.	.
CN1CCCC1CNC(=O)Cc1cn(C)c2ccccc12 (stereo unspecified)	.	.	-1.1	.	.	.
COC(=O)c1sc2cccc(F)c2c1S(=O)(=O)N1CCN(c2cc(C)ccc2C)CC1	.	.	-4.7	.	.	.
CC(=O)c1cnc(N(C)C)s1	-11.8%	-35.9%	-2.8	25.6	-12.3%	-7.1%
O=C(OCC(=O)N1CCCC1)c1cc(-c2ccco2)nc2ccccc12	.	.	10.2	.	.	.
Cc1ccc(OCCN2CCN(C(=O)CCC(=O)Nc3nnc(CC(C)C)s3)CC2)cc1	?	?	-0.9	.	-16.9%	10.3µM*
COc1cccc2cc(CNCc3c(C)noc3C)oc12	.	.	10.7	.	.	.
CCOC(=O)N1CCc2c(sc3c2c(=O)n(CCc2ccccc2)c(=O)n3Cc2c(F)cccc2Cl)C1	?	.	-2.5	.	.	25.9µM*
COc1ccc(C(=O)CC2(O)C(=O)Nc3ccc(F)cc32)cc1 (stereo unspecified)	.	.	7.7	.	.	.
O=c1oc2c(O)c(O)cc3c(=O)oc4c(O)c(O)cc1c4c23	?	-13.3%	?	-51.1*	?	-4.2%
Cn1c(=O)[nH]c(=O)c2c1nc(SCC(N)=O)n2CCc1ccccc1	.	.	11.8	.	.	.
Cc1cnc(NC(=O)C2CC(=O)N(c3ccc4c(c3)OCCO4)C2)s1 (stereo unspecified)	-3.2%	.	1.9	-57.2*	.	-9.1%
SMILES	TDP1 cell CPT	RORg inh	LDHA block	IL-1B inflam inh	Gal4-VP16 FLuc	TDP1 cell noCPT
CCCc1nnc(NC(=O)CCC(=O)N2CCN(Cc3ccc(Cl)cc3)CC2)s1	16.4µM*	-14.6%	-2.8	19.5	5.5%	?
CC(C)C[C@H](NC(=O)c1[nH]cnc1C(=O)N[C@@H](C)C(=O)OCc1ccccc1)C(=O)OCc1ccccc1	?	.	4.2	-4.8	.	?
CCn1nc(C)cc1C(=O)NC1CC(C)(C)Cc2c1cnn2-c1cccc(F)c1 (stereo unspecified)	20.6µM*	?	-3.5	i	-1.5%	16.4µM*
Cc1ccc2nc(-c3ccc(Cl)cc3)c(Cc3ccccc3C(F)(F)F)n2c1	25.9µM*	.	3.9	-11.1	.	?
Cc1cc(C)cc(Oc2ccc(NC(=O)C3CC=CCC3C(=O)O)cc2)c1 (stereo unspecified)	-4.3%	41.3%	-3.4	10.9	-9.4%	3.66µM*
COc1ccc(Nc2cnn(-c3nc4ccccc4s3)c(=O)c2Cl)cc1	2.06µM*	8.6%[10 µM]	-0.5	-81.2*	?	4.11µM*
CC(=O)N1CCN(c2ncnc3sc(-c4ccccc4)cc23)CC1	?	4.7%	-6.2	-8.4	-4.3%[10 µM]	?
O=C(Cn1nnc2ccccc21)Nc1ccccc1[N+](=O)[O-]	6.4%	1.1%	-7.0	-79.0*	-4.8%	-49.6%
Cc1ccc(S(=O)(=O)N2CCN(CC(O)CN3CCOCC3)CC2)cc1 (stereo unspecified)	-12.3%	.	-5.1	-0.7	.	4.1%
NCCc1nc(-c2ccccc2)cs1	4.4%	-14.3%	-3.6	-52.3*	3.4%	-22.9%
COc1ccccc1CN(C)C(=O)c1cccc(S(=O)(=O)N2CCCC2)c1	?	.	0.6	10.8	.	-9.8%
COc1ccc(CN2CCc3c(c(=O)n4ncc(C(=O)N5CCN(c6ccc(F)cc6)CC5)c4n3C)C2)cc1	2.31µM*	.	-1.6	.	.	1.84µM*
O=C(CSCc1ccc(F)cc1)N1CCc2c([nH]c3ccccc23)C1c1ccccc1 (stereo unspecified)	20.6µM*	.	-8.3	.	.	14.6µM*
COc1ccc(N2CCN(c3ncnc4c3cnn4-c3ccc(C)cc3C)CC2)cc1	?	34.3%	-1.1	20.0	-6.9%	11.6µM*
Cc1ccc(NCC(O)Cn2c3ccccc3n3c(=O)cc(C)c(C#N)c23)cc1Cl (stereo unspecified)	.	.	7.9	.	.	.
